Reference: PubChem BioAssay
Measured potencies and affinities stand elsewhere. Results filed as inconclusive are left out. The source made the active and inactive calls. Unless noted, no rule for the calls is given here.

Legend:
[1] = inhibitors of PAX8-driven TPO luciferase reporter, dose response, RMG-I cells, cherry-pick (AID 687027;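 active = every replicate test run called active, with the signal dropping as expected and potency within twice the top valid dose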)
[2] = cytotoxicity in PAX8-dependent RMG-1 cells, dose response, cell-based, cherry-pick (AID 687029;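 active = signal drop whose fitted half-maximal concentration is at most twice the top valid dose, in every test run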;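 also: cells exposed to compound for 96 hours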)
[3] = cytotoxicity in IOSE-T80 ovarian epithelial cells, dose response, selectivity assay for PAX8 inhibitor project, cell-based, cherry-pick (AID 687032;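 active = fitted half-maximal concentration for viability loss no higher than twice the top valid dose, in every repeat run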;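 also: cells exposed to compound for 96 h before reading; 0% = neutral control wells and -100% = 2 µM mitoxantrone kill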)
[4] = inhibitors of CMV-promoter luciferase reporter, dose response, counter-screen for Pax8 inhibitor project, cell-based, HEK293, luminescence, dry powder (AID 743020;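 active = signal-lowering compounds whose fitted half-maximal concentration is at or below twice the top tested dose in every run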;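 also: HEK293 cells stably expressing the CMV luciferase reporter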)
[5] = non-specific cell cytotoxicity, dose response, cytotoxicity control for PAX8 inhibitor project, plate reader, dry powder samples (AID 743021)
[6] = IGROV1 ovarian cancer cell cytotoxicity, dose response, PAX8 inhibitor project, plate reader, dry powder samples (AID 743043);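 also: more negative means fewer viable cells or more cytotoxicity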
[7] = IOSE-T80 ovarian epithelial cell cytotoxicity, dose response, cytotoxicity control for PAX8 inhibitor project, plate reader, dry powder samples (AID 743045);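 also: 0% = neutral control median and -100% = positive control median; more negative values mean more cell killing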
[8] = NIH:OVCAR-3 ovarian cancer cell cytotoxicity, dose response, PAX8 inhibitor project, plate reader, dry powder samples (AID 743044); conditions: max activity: at 35 µM, stronger effect = lower value unless noted
[9] = cytotoxicity in OVCAR8 ovarian cancer cells, dose response, PAX8 project, cell-based, plate reader, dry powder samples (AID 743197)
[10] = A2780 ovarian cancer cell cytotoxicity, dose response, cytotoxicity control, plate reader, dry powder samples (AID 743046);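 also: 0% = neutral control wells and -100% = cytotoxic reference compound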

COc1ccc(NC(=O)N2CCCCN3[C@@H](CO)[C@@H](c4ccc(C5=CCCC5)cc4)[C@@H]3C2)cc1
inactive: outcome [1] | outcome [2] | outcome [3] | outcome [4] | outcome [5] | outcome [6] | outcome [7]

C[C@@H]1CCCCO[C@@H](CN(C)CC2CCCCC2)[C@H](C)CN([C@H](C)CO)C(=O)c2cc(NC(=O)Nc3ccccc3)ccc2O1
inactive: outcome [1] | outcome [2] | outcome [3] | outcome [4] | outcome [5] | outcome [6] | max activity [8] -37.2% [at 4.2 µM, stronger effect = lower value] | outcome [7] | outcome [9]

COc1ccc(-c2cn(CC[C@@H]3CC[C@H](NC(=O)Cc4ccccn4)[C@@H](CO)O3)nn2)cc1
inactive: outcome [6] | max activity [8] -8.11% [at 8 µM, stronger effect = lower value] | outcome [7] | outcome [10] | outcome [9]

Cc1ccc(-c2nc(C)sc2CC(=O)OCC(=O)Nc2cccc([N+](=O)[O-])c2)cc1
inactive: outcome [1] | outcome [2] | outcome [5]

Nc1ccc2c(c1)CC(=O)c1ccccc1S2
inactive: outcome [1] | outcome [2] | outcome [4] | outcome [5]

CC(=O)C1=C(O)C(=O)N(CCc2ccccc2)C1c1ccccc1[N+](=O)[O-] (stereo unspecified)
inactive: outcome [1] | outcome [2] | outcome [5]

CCNC(=O)C1(C)CCN(C(=O)c2ccccc2F)C1 (stereo unspecified)
inactive: outcome [1] | outcome [2] | outcome [4] | outcome [5]

COc1ccc(C(C)NC(=O)c2ccc(Br)cc2)cc1OC (stereo unspecified)
inactive: outcome [1] | outcome [2] | outcome [4] | outcome [5]

O=C(NNC(=O)c1cccc2ccccc12)c1cccc(F)c1
inactive: outcome [1] | outcome [2] | outcome [4] | outcome [5]

O=C(O)C1C=CC(C(=O)O)c2ccccc21 (stereo unspecified)
inactive: outcome [1] | outcome [2] | outcome [4] | outcome [5]

COc1ccc(C(=O)N/N=C/c2ccc(OC(=O)c3cccs3)cc2)cc1
inactive: outcome [1] | outcome [2] | outcome [5]

CO[C@@H]1CN(C)C(=O)c2cc(NC(=O)c3nc4ccccc4s3)ccc2OC[C@H](C)NC[C@H]1C
inactive: outcome [1] | outcome [2] | outcome [4] | outcome [5] | outcome [6] | max activity [8] -38.8% [at 30 µM, stronger effect = lower value] | outcome [7] | outcome [9]

O=C(NCc1ccc(F)cc1)C1(c2cccs2)CCOCC1
inactive: outcome [1] | outcome [2] | outcome [5]

Cn1ccnc1SCc1nc2c(cnn2-c2ccccc2)c(=O)[nH]1
inactive: outcome [1] | outcome [2] | outcome [5]

O=C(Cn1cc(C(F)(F)F)ccc1=O)Nc1ccc2c(c1)OCO2
inactive: outcome [1] | outcome [2] | outcome [4] | outcome [5]

OCC1CCCN(C(=S)Nc2ccc(OC(F)F)cc2)C1 (stereo unspecified)
inactive: outcome [1] | outcome [2] | outcome [5]

O=C(Cc1ccccc1)c1ccccc1C(=O)N1CCCCC1
inactive: outcome [1] | outcome [2] | outcome [4] | outcome [5]

CN(C)CC#Cc1ccc([C@@H]2[C@H](CO)N3CCCCN(C(=O)Nc4ccc(F)cc4)C[C@@H]23)cc1
inactive: outcome [1] | outcome [2] | outcome [4] | outcome [5] | outcome [6] | max activity [8] 29.4% [at 0.26 µM, stronger effect = lower value] | outcome [7] | outcome [10] | outcome [9]

Cc1cc([N+](=O)[O-])nn1CCCC(=O)Nc1sc2c(c1C(N)=O)CCC(C)C2 (stereo unspecified)
inactive: outcome [1] | outcome [2] | outcome [5]

Cc1nnc(N/N=C/c2cccc(C(F)(F)F)c2)n1N
inactive: outcome [1] | outcome [2] | outcome [5]

CC(=O)N/C(=C\c1ccccc1)C(=O)OCC(=O)NC1CCCC1
inactive: outcome [1] | outcome [2] | outcome [4] | outcome [5]

Cc1ccc(NC(=O)c2c([N+](=O)[O-])c(C(C)(C)C)nn2C)c(C)c1
inactive: outcome [1] | outcome [2] | outcome [5]

Nn1cnnc1N/N=C\c1ccc(-c2ccccc2[N+](=O)[O-])o1
inactive: outcome [1] | outcome [2] | outcome [4] | outcome [5]

CCCNC(=O)COC(=O)/C=C/c1ccco1
inactive: outcome [1] | outcome [2] | outcome [5]

Cc1ccc(-c2ccc([C@@H]3[C@H](CO)N4CCCCN(C(=O)Nc5cccc(F)c5)C[C@@H]34)cc2)cc1
inactive: outcome [1] | outcome [2] | outcome [4] | outcome [5] | outcome [7] | outcome [10]

COc1ccc2c(c1)OC/C(=C/c1cccs1)C2=O
inactive: outcome [1] | outcome [2] | outcome [5]

Cc1cc(C)c2c(c1)/C(=N/NC(=O)c1cc(C)oc1C)CCC2
inactive: outcome [1] | outcome [2] | outcome [5]

Cc1ccc2nc(-c3ccc(NC(=S)NC4CC(C)(C)NC(C)(C)C4)cc3)sc2c1
inactive: outcome [1] | outcome [2] | outcome [5]

CN(C(=O)COC(=O)C1CCN(S(=O)(=O)c2c(Cl)cccc2Cl)CC1)C1CCS(=O)(=O)C1 (stereo unspecified)
inactive: outcome [1] | outcome [2] | outcome [4] | outcome [5]

Cc1ccc(/C=C/C(=O)N2CCN(c3cccc(C(F)(F)F)c3)CC2)cc1
inactive: outcome [1] | outcome [2] | outcome [5]

O=C(Cc1ccc(F)cc1)OCC(=O)N1CCN(S(=O)(=O)c2ccc(Cl)cc2)CC1
inactive: outcome [1] | outcome [2] | outcome [4] | outcome [5]

O=[N+]([O-])c1cc(-c2nnc(-c3ccccc3)o2)ccc1Oc1ccc(Cl)cc1
inactive: outcome [1] | outcome [2] | outcome [5]

C[C@H](CO)N1C[C@H](C)[C@@H](CN(C)C(=O)Nc2ccnc(N3CCOCC3)c2)OCc2cnnn2CCCC1=O
inactive: outcome [1] | outcome [2] | outcome [4] | outcome [5] | outcome [6] | max activity [8] 8.36% [at 0.26 µM, stronger effect = lower value] | outcome [7] | outcome [9]

CCCCCC(=O)N/N=C(\C)c1ccc(N2CCCCC2)cc1
inactive: outcome [1] | outcome [2] | outcome [5]

CCN1CCN(c2nc(-c3cccs3)nc3ccccc23)CC1
inactive: outcome [1] | activity change, negative = inhibition [2] 16.7% [at 8 µM] | outcome [5]

Cc1cc(OCCCn2cnc3ccccc3c2=O)ccc1[N+](=O)[O-]
inactive: outcome [1] | outcome [2] | outcome [4] | outcome [5]

COc1ccc(C(=O)NC(=S)NNC(=O)COc2ccccc2)cc1
inactive: outcome [1] | outcome [2] | outcome [5]

COc1ccc(OCCNC(=O)/C=C/c2ccc([N+](=O)[O-])cc2)cc1
inactive: outcome [1] | outcome [2] | outcome [4] | outcome [5]

CC(C)(C)OC(=O)[C@H](Cc1ccccc1)NC(=O)c1nc[nH]c1C(=O)N[C@@H](Cc1ccccc1)C(=O)OC(C)(C)C
inactive: activity change, negative = inhibition [1] -24.7% [at 8 µM] | outcome [2] | outcome [5]

C[C@@H]1CN([C@@H](C)CO)C(=O)CCCn2nncc2CO[C@H]1CN(C)S(=O)(=O)c1ccc(Cl)cc1
inactive: outcome [1] | outcome [2] | outcome [5]

CCCCCCCCNC(=O)c1cnccn1
inactive: outcome [1] | outcome [2] | outcome [4] | outcome [5]

Oc1ccc(F)c2cccnc12
inactive: outcome [1] | outcome [3] | outcome [4] | outcome [5]

O=C(/C=C/c1ccc(Cl)cc1Cl)N1CCN(c2ccccc2[N+](=O)[O-])CC1
inactive: outcome [1] | outcome [2] | outcome [4] | outcome [5]

O=C(CCC(=O)c1ccccc1)NCCc1c[nH]c2ccccc12
inactive: outcome [1] | outcome [4] | outcome [5]

N#Cc1nccnc1S(=O)(=O)c1cccs1
inactive: outcome [2]

Cc1nnc(N/N=C/c2cc(C)n(-c3ccc(F)cc3)c2C)n1N
inactive: outcome [1] | outcome [4] | outcome [5]

CN(C)CCNC(=O)c1cccc(-c2cnc3c(NC=O)cc(-c4cccc(C(F)(F)F)c4)cn23)c1
inactive: outcome [2]

O=S(=O)(NCC1CCCO1)c1cnc(Cl)c(Br)c1 (stereo unspecified)
inactive: outcome [1] | outcome [4] | outcome [5]

COc1ccc(/C=c2/sc3n(c2=O)C(c2ccccc2OC)C2=C(N=3)c3ccccc3CC2)cc1O (stereo unspecified)
inactive: outcome [2]

COc1ccc2c(COC(=O)CNC(=O)C34CC5CC(CC(C5)C3)C4)cc(=O)oc2c1
inactive: outcome [1] | outcome [5]

CN(C[C@H]1N[C@@H](CO)[C@@H]1c1ccc(C2=CCCC2)cc1)C(=O)c1cccc(F)c1
inactive: outcome [2]

NC(N)=NN=C(c1ccc(F)cc1)c1ccc(C(F)(F)F)cc1
inactive: outcome [2]

CCOc1ccc2nc(N/C(N)=N/C(=S)Nc3ccc(C)c(C)c3)nc(C)c2c1
inactive: outcome [1] | outcome [4] | outcome [5]

CNC[C@@H]1Oc2ccc(NC(=O)NC(C)C)cc2CC(=O)N([C@@H](C)CO)C[C@@H]1C
inactive: outcome [1] | outcome [4] | outcome [5] | outcome [6] | max activity [8] 22.5% [at 0.5 µM, stronger effect = lower value] | outcome [7] | outcome [10] | outcome [9]

Nc1nc(N)c2c(ccc3c2ccn3Cc2cccc([N+](=O)[O-])c2)n1
inactive: outcome [2]

CNC[C@H]1Oc2ccc(NC(=O)NC(C)C)cc2CC(=O)N([C@@H](C)CO)C[C@@H]1C
inactive: outcome [1] | outcome [3] | outcome [4] | outcome [5] | outcome [6] | max activity [8] 12.2% [at 2.1 µM, stronger effect = lower value] | outcome [7] | outcome [10] | outcome [9]

NC1=C(Br)C(=O)c2ncccc2C1=O
inactive: outcome [2]

CC(=O)/C=C/n1c(=S)oc2ccccc21
inactive: outcome [2]

CCOc1ccc(-n2c(=S)sc3c(=O)[nH]c(SCC(=O)NCC4CCCO4)nc32)cc1 (stereo unspecified)
inactive: outcome [1] | outcome [4] | outcome [5]

Cc1cc(CN(C)C(=O)c2cc(COc3ccc4ncccc4c3)on2)on1
inactive: outcome [1] | outcome [4] | outcome [5]

COc1ccccc1CNC(=O)c1ccc2nc3[nH]c4ccccc4c3nc2c1
inactive: outcome [1] | outcome [3] | outcome [5]

COc1cccc(S(=O)(=O)NCC(=O)Nc2ccc(C(C)(C)C)cc2)c1
inactive: outcome [1] | outcome [3] | outcome [5]

COc1ccccc1NC(=O)c1nc(S(=O)(=O)Cc2ccccc2)ncc1Cl
inactive: outcome [2]

COc1cccc(CC(=O)Nc2nc3c(s2)C(=O)CC(C)(C)C3)c1
inactive: outcome [1] | outcome [4]

C[C@@H]1CN([C@@H](C)CO)S(=O)(=O)c2ccc(C#Cc3ccncc3)cc2O[C@@H]1CN(C)C(=O)C1CCCCC1
inactive: outcome [1] | outcome [3] | outcome [4] | outcome [5] | outcome [6] | max activity [8] -17.5% [at 1 µM, stronger effect = lower value] | outcome [7] | outcome [10] | outcome [9]

C=C1C(=O)C23C(O)C1CCC2C12CCCC(C)(COC(C)=O)C1C(O)C3(O)OC2 (stereo unspecified)
inactive: outcome [2]

O=C(CCl)N=c1sccn1Cc1cccc2ccccc12
inactive: outcome [2]

COc1cc(OC)cc(C(=O)NCC(=O)OCC(=O)c2cc(C)n(Cc3ccco3)c2C)c1
inactive: outcome [1] | outcome [4] | outcome [5]

Cc1nc(-c2ccc(NC(=O)c3ccco3)cc2)cs1
inactive: outcome [2]

Cc1cc(Br)c(OCc2ccc(C(=O)N/N=C/c3ccc[nH]3)cc2)c(Br)c1
inactive: outcome [2]

C[C@@H]1CN([C@@H](C)CO)C(=O)Cc2cc(NS(=O)(=O)c3ccccc3)ccc2O[C@H]1CN(C)Cc1ccc(Cl)c(Cl)c1
inactive: outcome [2]

O=C(NCc1ccco1)C1CCCN(S(=O)(=O)c2ccc(Br)cc2)C1 (stereo unspecified)
inactive: outcome [1] | outcome [4] | outcome [5]

OCC1OC(n2cnc3c(NCc4ccccc4O)ncnc32)C(O)C1O (stereo unspecified)
inactive: outcome [2]
